The values that follow come from PubChem BioAssay AID624170 (National Center for Advancing Translational Sciences (NCATS), 2012).

Structures are written as SMILES. About 850 (0.21%) of roughly 410,000 compounds were called active. Inconclusive results (about 2%) are left out. The sample as a whole holds a higher share of actives than the screen did. A number with no mark means an inactive call. Calls follow the shape of the dose curve; as a rule, active = well fitted inhibition curve with a large enough effect; inconclusive = small, poorly fitted or top-dose-only effect, or another doubt; inactive = no such curve, though single readings can be large or run the other way.
% is scaled to controls: 0 for no effect and ±100 for the full control effect; potency is read from the fitted curve at half-maximal effect.

Glutaminase kidney isoform, mitochondrial (Homo sapiens), sequence (O94925 whole entry, looked up, canonical isoform): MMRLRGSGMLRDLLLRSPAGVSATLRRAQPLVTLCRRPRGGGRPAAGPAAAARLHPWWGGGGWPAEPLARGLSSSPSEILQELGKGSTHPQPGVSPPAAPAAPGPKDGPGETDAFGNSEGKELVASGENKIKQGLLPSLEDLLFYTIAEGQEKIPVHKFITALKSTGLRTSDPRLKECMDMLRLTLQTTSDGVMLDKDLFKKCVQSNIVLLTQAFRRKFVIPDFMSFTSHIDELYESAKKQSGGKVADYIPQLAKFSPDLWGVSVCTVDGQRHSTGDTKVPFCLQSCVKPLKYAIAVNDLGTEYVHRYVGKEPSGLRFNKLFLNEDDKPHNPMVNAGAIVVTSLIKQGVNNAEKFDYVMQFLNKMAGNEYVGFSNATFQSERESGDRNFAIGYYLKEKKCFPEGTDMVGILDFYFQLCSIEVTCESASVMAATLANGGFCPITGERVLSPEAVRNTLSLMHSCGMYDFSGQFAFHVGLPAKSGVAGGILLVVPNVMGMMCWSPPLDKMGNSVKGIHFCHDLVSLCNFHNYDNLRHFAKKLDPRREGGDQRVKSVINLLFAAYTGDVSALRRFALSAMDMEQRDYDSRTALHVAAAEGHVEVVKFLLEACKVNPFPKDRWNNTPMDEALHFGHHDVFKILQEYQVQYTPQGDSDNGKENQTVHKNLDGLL

The assay has as its target Glutaminase kidney isoform, mitochondrial (Homo sapiens) (UniProt O94925). The assay can be described thus: qHTS for Inhibitors of Glutaminase (GLS). Particulars: GLS enzymatic activity, qHTS titration; series mostly up to 99.4 µM; activity change, negative = inhibition: at the top concentration. From the text:
Glutaminase (GLS) catalyzes the hydrolysis of glutamine into glutamate and ammonia. It plays a critical role in glutaminolysis, which is an important energy source for proliferating cells. It was shown that c-Myc, an oncogenic transcription factor known to regulate microRNAs and to stimulate cell proliferation, increases glutamine metabolism by stimulating the expression of GLS via direct suppression of miR23a and miR23b.
GLS is also thought to play a pathogenic role on HAD using a human HIV-1 infected macrophage system. […] GLS inhibition limits glutamate release and provides neuroprotection against HIV-1 infected macrophages.
The overall goal of this project is to identify small molecule inhibitors of GLS through quantitative high throughput screening (qHTS) of the MLSMR. A validated potent and selective inhibitor can be used as a tool molecule to further study the pharmacology of its target as well as explore its potential therapeutic application in cancer and inflammatory neurological disorders, such as HIV1-associated dementia (HAD) and multiple sclerosis.
NIH Chemical Genomics Center [NCGC]
NIH Molecular Libraries Probe Centers Network [MLPCN]
Assay Submitter (PI): Barbara S. Slusher, Johns Hopkins University
Three 3 uL of hKGA is dispensed into black well 1536-well plates in 45 mM KH2PO4 (pH 8.2), 0.02% Tween-20. Then 23 nL of compounds are added through pin tool transfer. To this, 1 uL of 1mM L-Glutamine and 1 uL of a solution of L-Glutamateoxidase, HRP, Amplex red are added. Plate is centrifuged for 25 sec before an initial fluorescence read is obtained on the ViewLux, after 30 min of RT incubation, the final read is taken on the ViewLux.
A general note: qHTS replaces the single test concentration by a dilution series.
Regarding `O=C1NC(=O)N(Cc2ccco2)C(=O)/C1=C\c1ccc(-c2ccc(F)cc2)o1`, the Potency is 8.91 µM (active).

Regarding `COc1cc(C[C@H](C)N)c(OC)cc1Br`, the “activity change, negative = inhibition” value is -0.657%.

As for `CC(C)=CCN1CC[C@@]2(C)c3cc(O)ccc3C[C@H]1[C@@H]2C`, the “activity change, negative = inhibition” value is 29.7%.

For `O=P1(N(CCCl)CCCl)NC(OO)CCO1` (stereo not given), the “activity change, negative = inhibition” value is 4.17% [at 45.5 µM].

For `CCC(C)n1c(O)c(/C=N/Nc2nc3c(c(=O)n(C)c(=O)n3C)n2C)c(=O)[nH]c1=S` (stereo not given), the Potency was 10 µM (active).

`CC(C)(C)c1ccc(S(=O)(=O)Nc2ccc(O)c(Sc3nc4ccccc4s3)c2)cc1`: the “activity change, negative = inhibition” value was 31.1% [at 45.5 µM].

On to `CC(=O)Oc1ccc2c3c1OC1C(OC(C)=O)C=CC4[C@@H](C2)N(C)CC[C@]314` (stereo not given in full), for which the “activity change, negative = inhibition” value is 5.46%.

Turning to `CC(C)CC1C(=O)N2CCCC2C2(O)OC(NC(=O)C3CC4c5cccc6[nH]cc(c56)CC4N(C)C3)(C(C)C)C(=O)N12` (stereo not given), the “activity change, negative = inhibition” value is 4.2% [at 45.5 µM].

With `Cc1ncc(CC(=O)n2cc(C(=O)c3cc(Cl)ccc3O)cn2)s1`, the “activity change, negative = inhibition” value is 38.5% [at 45.5 µM].

In the case of `C[C@]12CCC3[C@@H](CCC4=CC(=O)CC[C@@]43C)C1CCC2OC(=O)CCc1ccccc1` (stereo not given in full), the “activity change, negative = inhibition” value is -0.493%.
